Experimental data as given in PubChem BioAssay.
Records with an inconclusive call do not appear. Calls of active or inactive are those of the source. Unless noted, the limit is not given here; nearly all actives have AC50 up to about 26 µM.

Legend:
[1] = growth inhibition of DIPG glioma cells, dose response, cell-based, SU-DIPG-XVII, MIPE5.0, CellTiter-Glo, qHTS (AID 1347060); conditions: SU-DIPG-XVII viability, CellTiter-Glo ATP luminescence;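 as to AC50: cells exposed to compound for 48 hours before viability readout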
[2] = growth inhibition of DIPG glioma cells, dose response, cell-based, SU-DIPG-XIII, MIPE5.0, CellTiter-Glo, qHTS (AID 1347064; cut-off not given, nearly all actives have AC50 up to about 23 µM;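 as to AC50: cells exposed to compound for 48 hours before the viability read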); conditions: SU-DIPG-XIII viability, CellTiter-Glo ATP luminescence
[3] = viability loss in pontine glioma line – cell-based, SU-DIPG-XXV, MIPE5.0, CellTiter-Glo, qHTS, dose response (AID 1347065); conditions: CellTiter-Glo ATP luminescence;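 also: cells exposed to compound for 48 hours before ATP readout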
[4] = JHH-DIPG-1 glioma cell viability, MIPE5.0 library, CellTiter-Glo luminescence, qHTS (AID 1347067); conditions: JHH-DIPG-1 glioma viability, CellTiter-Glo ATP luminescence;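 also: cells exposed to compound for 48 hours before readout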
[5] = SU-DIPG-XXV glioma cell viability, MIPE5.0 library, qHTS (AID 1347068; cut-off not given, nearly all actives have IC50 up to about 30 µM;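 as to IC50: cells exposed to compound for 48 hours before viability readout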)

| SMILES | AC50 [1] | AC50 [2] | AC50 [3] | AC50 [4] | outcome [5] | IC50 [5] | outcome [1] | outcome [2] | outcome [3] | outcome [4] |
| --- | --- | --- | --- | --- | --- | --- | --- | --- | --- | --- |
| CNS(=O)(=O)c1ccc2c(c1)/C(=C/c1[nH]c3c(c1CCCN1CCN(C)CC1)CCCC3)C(=O)N2 | 7.42 µM (active) | 8.33 µM (active) | 7.42 µM (active) | 10.5 µM (active) | inactive |  |  |  |  |  |
| Cc1ccc(NC(=O)NCc2ccc3c(c2)CN(C2CCC(=O)NC2=O)C3=O)cc1Cl (stereo not given) | 0.00742 µM (active) | 0.00296 µM (active) | 0.00186 µM (active) | 0.00118 µM (active) |  | 0.00372 µM (active) |  |  |  |  |
| CCOc1ccc(-n2c([C@@H](C)N(Cc3cccnc3)C(=O)Cc3ccc(F)c(C(F)(F)F)c3)nc3ncccc3c2=O)cc1 |  |  |  |  | inactive |  | inactive | inactive | inactive | inactive |
| C=C1C(=O)O[C@@H]2[C@H]3C(C)=CC[C@@]34O[C@@]4(C)CC[C@@H]12 | 11.8 µM (active) | 11.8 µM (active) | 9.34 µM (active) | 8.33 µM (active) |  | 20.9 µM (active) |  |  |  |  |
| COc1cc(F)ccc1-c1ncnc(Nc2cccc(CS(C)(=N)=O)c2)n1 (stereo not given) | 1.48 µM (active) | 1.48 µM (active) | 1.66 µM (active) | 1.86 µM (active) |  | 1.86 µM (active) |  |  |  |  |
| OC1CCC(Oc2cccc3cnc(Nc4ccc5nc[nH]c5c4)nc23)CC1 (stereo not given) | 0.833 µM (active) | 2.09 µM (active) | 0.661 µM (active) | 1.32 µM (active) |  | 1.05 µM (active) |  |  |  |  |
| CNC(=O)c1ccc(Nc2ncc(C(F)(F)F)c(NCc3nccnc3N(C)S(C)(=O)=O)n2)cc1 | 4.68 µM (active) | 5.25 µM (active) | 3.72 µM (active) | 4.68 µM (active) |  | 2.35 µM (active) |  |  |  |  |
| CC1(C)CN(C(=O)c2ccc(-c3cccc4nc(NC(=O)C5CC5)nn34)cc2)C1 |  |  |  |  | inactive |  | inactive | inactive | inactive | inactive |
| O=C(Nc1cc(Oc2cc(F)c(NC(=O)C3(C(=O)Nc4ccc(F)cc4)CC3)cc2F)ccn1)C1CC1 | 14.8 µM (active) | 13.2 µM (active) | 9.34 µM (active) | 13.2 µM (active) |  | 18.6 µM (active) |  |  |  |  |
| CCS(=O)(=O)N1CCC([C@@H](C)n2c(C)c(C(=O)NCc3c(OC)cc(C)[nH]c3=O)c3ccccc32)CC1 |  |  |  |  | inactive |  | inactive | inactive | inactive | inactive |
| COc1cc(OC)c(/C=C/S(=O)(=O)Cc2ccc(OC)c(OP(=O)(O)O)c2)c(OC)c1 | 0.0417 µM (active) | 0.0417 µM (active) | 0.0742 µM (active) | 0.059 µM (active) |  | 0.0742 µM (active) |  |  |  |  |
| O=C(NO)c1ccc(C2=Nc3ccccc3Oc3ccccc32)cc1 | 10.5 µM (active) | 5.25 µM (active) | 7.42 µM (active) | 11.8 µM (active) |  | 14.8 µM (active) |  |  |  |  |
| C=C1C(=O)O[C@H]2C[C@H](C)C(/C=C/C(C)=O)=CC[C@H]12 | 4.17 µM (active) | 2.63 µM (active) | 4.68 µM (active) | 3.32 µM (active) |  | 7.42 µM (active) |  |  |  |  |
| COc1cc(F)c(F)c(Nc2ccc(I)cc2F)c1NS(=O)(=O)C1(C[C@H](O)CO)CC1 | 0.417 µM (active) | 0.235 µM (active) | 0.59 µM (active) | 0.209 µM (active) |  | 2.63 µM (active) |  |  |  |  |
| C[C@H](Nc1nc(N[C@H](C)C(F)(F)F)nc(-c2cccc(Cl)n2)n1)C(F)(F)F |  |  |  |  | inactive |  | inactive | inactive | inactive | inactive |
| CCc1cccc2c3c([nH]c12)[C@@](CC)(CC(=O)O)OCC3 |  |  |  |  | inactive |  | inactive | inactive | inactive | inactive |
| CC(C)c1c2cc(-c3ccnc(NC4CCC(NC5CCOCC5)CC4)n3)ccc2nn1C (stereo not given) | 0.417 µM (active) | 0.372 µM (active) | 0.468 µM (active) | 0.417 µM (active) |  | 0.525 µM (active) |  |  |  |  |
| COc1cc(N2CCC(O)CC2)ccc1Nc1cc(Nc2ccccc2S(=O)(=O)C(C)C)c2cc[nH]c2n1 | 23.5 µM (active) | 10.5 µM (active) | 7.42 µM (active) | 16.6 µM (active) | inactive |  |  |  |  |  |
| C1=C/COCc2cc(ccc2OCCN2CCCC2)Nc2nccc(n2)-c2cccc(c2)COC/1 | 2.95 µM (active) | 2.95 µM (active) | 2.09 µM (active) | 4.17 µM (active) |  | 2.95 µM (active) |  |  |  |  |
| COc1cc2c(Oc3ccc4[nH]c(C)cc4c3F)ccnc2cc1OCC1(N)CC1 | 3.32 µM (active) | 2.95 µM (active) | 2.95 µM (active) | 5.9 µM (active) |  | 16.6 µM (active) |  |  |  |  |
| NC(=O)c1ccccc1Nc1ccnc(Nc2cccc(O)c2)n1 | 2.63 µM (active) | 5.25 µM (active) | 1.32 µM (active) | 18.6 µM (active) |  | 4.68 µM (active) |  |  |  |  |
| [2H]c1nc(C)nc([2H])c1-c1cc(NC[C@@H](C)c2cccc3c(C(=O)NC)ccnc23)ncn1 |  |  |  |  | inactive |  | inactive | inactive | inactive | inactive |

| SMILES | AC50 [1] | AC50 [2] | AC50 [3] | AC50 [4] | outcome [5] | IC50 [5] | outcome [1] | outcome [2] | outcome [3] | outcome [4] |
| --- | --- | --- | --- | --- | --- | --- | --- | --- | --- | --- |
| CNC(=O)Cn1cc(-c2ccc3c(c2)C(F)CC32NC(=O)N(CC(=O)N(Cc3ccc(F)cc3)[C@@H](C)C(F)(F)F)C2=O)cn1 (stereo not given in full) |  |  |  |  | inactive |  | inactive | inactive | inactive | inactive |
| CCN1CCN(Cc2ccc(NC(=O)c3ccc(C)c(/C=C/c4cnc5[nH]ccc5c4OC)c3)cc2C(F)(F)F)CC1 | 1.86 µM (active) | 2.35 µM (active) | 2.09 µM (active) | 3.72 µM (active) |  | 3.72 µM (active) |  |  |  |  |
| CN[C@@H]1[C@@H](O)[C@@H](O[C@@H]2[C@@H](O)[C@H](O[C@H]3O[C@H](CN)[C@@H](O)[C@H](O)[C@H]3O)[C@@H](N)C[C@H]2NC(=O)C(O)CN)OC[C@]1(C)O (stereo not given in full) |  |  |  |  | inactive |  | inactive | inactive | inactive | inactive |
| COC(=O)N(C)c1c(N)nc(-c2nn(Cc3ccccc3F)c3ncccc23)nc1N |  |  |  |  | inactive |  | inactive | inactive | inactive | inactive |
| CN1C(=O)[C@@H](NC(=O)c2n[nH]c(Cc3ccccc3)n2)COc2ccccc21 |  |  |  |  | inactive |  | inactive | inactive | inactive | inactive |
| CN1C(=O)N[C@@H](Cc2c[nH]c3c(Cl)cccc23)C1=O |  |  |  |  | inactive |  | inactive | inactive | inactive | inactive |
| O=C(/C=C/c1ccc2ccc(C(F)(F)F)cc2n1)c1ccncc1 | 4.17 µM (active) | 1.48 µM (active) | 2.95 µM (active) | 2.35 µM (active) |  | 7.42 µM (active) |  |  |  |  |
| CC(=O)c1ccc2c(c1)c1cc(C(C)=O)ccc1n2CCNC(C)C | 2.95 µM (active) | 4.68 µM (active) | 3.32 µM (active) | 2.63 µM (active) |  | 5.9 µM (active) |  |  |  |  |
| Cc1ncsc1-c1ccc([C@H](C)NC(=O)[C@@H]2C[C@@H](O)CN2C(=O)[C@@H](NC(=O)COCCCOCCNC(=O)C[C@@H]2N=C(c3ccc(Cl)cc3)c3c(sc(C)c3C)-n3c(C)nnc32)C(C)(C)C)cc1 | 0.132 µM (active) | 0.209 µM (active) | 0.0742 µM (active) | 0.0525 µM (active) |  | 0.332 µM (active) |  |  |  |  |
| CC(=O)c1cc2c(o1)C(=O)c1ccccc1C2=O | 3.32 µM (active) | 0.934 µM (active) | 2.95 µM (active) | 1.66 µM (active) |  | 2.95 µM (active) |  |  |  |  |
| CCCC(CCC)C(=O)Nc1ccn([C@@H]2O[C@H](CO)[C@@H](O)C2(F)F)c(=O)n1 | 4.68 µM (active) |  |  |  | inactive |  |  | inactive | inactive | inactive |
| COc1ccccc1C(=O)Nc1cc2c(cc1N1CCNC[C@H]1C)n(C)c(=O)n2C |  |  |  |  | inactive |  | inactive | inactive | inactive | inactive |
| CO[C@@H](C)Cn1c(=O)n(C)c2cnc3ccc(-c4cncc(C(C)(C)O)c4)cc3c21 | 0.934 µM (active) | 1.86 µM (active) | 0.59 µM (active) | 1.05 µM (active) |  | 1.48 µM (active) |  |  |  |  |
| CCC(C)CNCC(=O)N1CCc2sccc2C1c1cccc(C)n1 (stereo not given) |  |  |  |  | inactive |  | inactive | inactive | inactive | inactive |
| CNC(=O)CCc1cc(-c2ccc(-c3ccc(C(F)(F)F)cc3)cc2)n(-c2ccc(N3CCNCC3)cc2)n1 | 5.25 µM (active) | 7.42 µM (active) | 2.63 µM (active) | 3.72 µM (active) |  | 9.34 µM (active) |  |  |  |  |
| Cc1c(-c2c(-c3ccc(F)o3)sc3ncnc(O[C@@H](Cc4ccccc4OCc4ccnn4CC(F)(F)F)C(=O)O)c23)ccc(OCCN2CCN(C)CC2)c1Cl | 0.295 µM (active) | 6.61 µM (active) | 0.132 µM (active) | 3.32 µM (active) |  | 1.32 µM (active) |  |  |  |  |
| C=CC(=O)N1CCC(Oc2cc3c(Nc4ccc(Cl)c(Cl)c4F)ncnc3cc2OC)CC1 | 6.61 µM (active) | 5.25 µM (active) | 3.32 µM (active) | 5.25 µM (active) |  | 16.6 µM (active) |  |  |  |  |
| O=C(NCC(=O)N1CCCC1)Nc1ccc2cnccc2c1 |  |  |  |  | inactive |  | inactive | inactive | inactive | inactive |
| Cc1cn(CCN2CCN(c3ccccc3-c3cc(C#N)cc(C(=O)NCCCN4CCCC4)c3)CC2)c2ccccc12 | 8.33 µM (active) | 10.5 µM (active) | 7.42 µM (active) | 8.33 µM (active) |  | 7.42 µM (active) |  |  |  |  |
| O=S(=O)(Nc1ccc(-c2cccnc2)c2cccnc12)c1cccc(C(F)(F)F)c1 | 11.8 µM (active) | 16.6 µM (active) | 14.8 µM (active) | 7.42 µM (active) | inactive |  |  |  |  |  |
| Cn1ncc(Cl)c1-c1cc(C(=O)N[C@H](CN)Cc2ccc(F)c(F)c2)sc1Cl | 18.6 µM (active) | 2.35 µM (active) | 1.32 µM (active) | 16.6 µM (active) |  | 16.6 µM (active) |  |  |  |  |
| COC(=O)N1CC2(CC2)C[C@H](C(=O)NO)[C@H]1C(=O)N1CCN(c2ccccc2)CC1 |  |  |  |  | inactive |  | inactive | inactive | inactive | inactive |
